Data on three compounds can be found in ChEMBL document CHEMBL1961873, “Compounds: GSK PKIS; Assays: Nanosyn kinase panel” (2012).

In test [1] the target is 5'-AMP-activated protein kinase catalytic subunit alpha-2 (Homo sapiens) (UniProt P54646). To be noted: at 1 µM.
The target of test [2] is T1, NUAK family SNF1-like kinase 1 (Homo sapiens) (UniProt O60285).
T1 sequence (whole entry): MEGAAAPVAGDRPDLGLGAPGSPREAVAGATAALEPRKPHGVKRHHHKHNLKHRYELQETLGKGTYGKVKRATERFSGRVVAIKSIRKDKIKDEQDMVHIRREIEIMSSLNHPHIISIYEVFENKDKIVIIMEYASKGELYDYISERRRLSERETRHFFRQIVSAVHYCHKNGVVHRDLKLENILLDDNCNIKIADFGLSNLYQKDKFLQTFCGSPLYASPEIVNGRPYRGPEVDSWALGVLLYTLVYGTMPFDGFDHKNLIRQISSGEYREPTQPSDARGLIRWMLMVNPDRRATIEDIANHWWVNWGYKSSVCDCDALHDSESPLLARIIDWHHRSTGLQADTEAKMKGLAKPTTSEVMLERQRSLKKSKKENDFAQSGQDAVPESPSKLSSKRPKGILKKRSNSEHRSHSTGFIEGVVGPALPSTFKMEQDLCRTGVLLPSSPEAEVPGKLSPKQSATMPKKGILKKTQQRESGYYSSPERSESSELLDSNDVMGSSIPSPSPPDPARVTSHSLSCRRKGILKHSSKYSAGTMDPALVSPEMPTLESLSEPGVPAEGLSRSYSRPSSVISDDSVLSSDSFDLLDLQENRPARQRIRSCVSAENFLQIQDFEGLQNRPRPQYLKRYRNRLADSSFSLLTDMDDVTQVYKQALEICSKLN
To be noted: at 0.1 µM.

Test [3] has as its target T1, NUAK family SNF1-like kinase 1 (Homo sapiens). The note with it: at 1 µM.
Test [4] deals with T2, Serine/threonine-protein kinase BRSK1 (Homo sapiens) (UniProt Q8TDC3).
T2 sequence (whole entry): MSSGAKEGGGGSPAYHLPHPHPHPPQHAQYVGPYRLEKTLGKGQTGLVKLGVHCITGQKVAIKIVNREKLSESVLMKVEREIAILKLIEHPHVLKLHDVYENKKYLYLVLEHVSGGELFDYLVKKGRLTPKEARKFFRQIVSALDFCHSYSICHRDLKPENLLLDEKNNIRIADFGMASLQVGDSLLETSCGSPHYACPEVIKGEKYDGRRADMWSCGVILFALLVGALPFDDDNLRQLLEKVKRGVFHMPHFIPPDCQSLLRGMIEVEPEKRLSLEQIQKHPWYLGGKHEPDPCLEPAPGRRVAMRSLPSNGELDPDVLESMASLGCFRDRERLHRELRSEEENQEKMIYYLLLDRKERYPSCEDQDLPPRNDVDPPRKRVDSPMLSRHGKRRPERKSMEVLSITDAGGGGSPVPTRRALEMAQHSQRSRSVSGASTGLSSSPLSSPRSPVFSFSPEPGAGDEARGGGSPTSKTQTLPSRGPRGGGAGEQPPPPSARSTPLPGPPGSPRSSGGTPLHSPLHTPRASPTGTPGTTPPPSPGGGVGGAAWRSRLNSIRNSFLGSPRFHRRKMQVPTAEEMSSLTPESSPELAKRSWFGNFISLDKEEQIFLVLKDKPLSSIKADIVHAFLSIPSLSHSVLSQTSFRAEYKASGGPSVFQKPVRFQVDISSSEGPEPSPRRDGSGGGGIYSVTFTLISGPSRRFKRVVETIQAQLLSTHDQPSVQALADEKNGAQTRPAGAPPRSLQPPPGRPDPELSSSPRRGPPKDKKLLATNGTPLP
To be noted: at 0.1 µM.

For test [5], the target named is T2, Serine/threonine-protein kinase BRSK1 (Homo sapiens). To be noted: at 1 µM.
The target in test [6] is T3, Serine/threonine-protein kinase BRSK2 (Homo sapiens) (UniProt Q8IWQ3).
T3 sequence (whole entry): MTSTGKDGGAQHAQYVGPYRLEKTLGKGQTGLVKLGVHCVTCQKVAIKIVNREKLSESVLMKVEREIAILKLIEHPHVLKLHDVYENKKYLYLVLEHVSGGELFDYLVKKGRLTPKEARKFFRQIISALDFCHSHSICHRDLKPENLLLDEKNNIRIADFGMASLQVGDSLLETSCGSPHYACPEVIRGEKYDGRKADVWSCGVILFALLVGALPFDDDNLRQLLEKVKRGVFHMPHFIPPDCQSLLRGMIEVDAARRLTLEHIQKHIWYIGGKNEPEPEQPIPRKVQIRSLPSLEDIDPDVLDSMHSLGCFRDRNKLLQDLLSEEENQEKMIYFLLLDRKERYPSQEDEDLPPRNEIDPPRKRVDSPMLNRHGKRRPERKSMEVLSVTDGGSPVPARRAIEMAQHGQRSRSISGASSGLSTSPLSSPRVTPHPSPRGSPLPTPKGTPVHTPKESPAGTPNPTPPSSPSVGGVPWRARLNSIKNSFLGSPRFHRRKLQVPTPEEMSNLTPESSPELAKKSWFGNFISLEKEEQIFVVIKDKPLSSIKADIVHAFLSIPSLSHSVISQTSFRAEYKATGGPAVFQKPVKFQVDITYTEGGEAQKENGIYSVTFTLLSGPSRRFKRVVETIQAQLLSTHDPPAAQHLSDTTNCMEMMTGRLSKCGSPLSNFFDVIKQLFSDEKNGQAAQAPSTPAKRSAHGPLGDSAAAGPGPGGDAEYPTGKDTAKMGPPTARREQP
The note with it: at 0.1 µM.

In test [7] the target is T3, Serine/threonine-protein kinase BRSK2 (Homo sapiens). The note with it: at 1 µM.
For test [8], the target named is Calcium/calmodulin-dependent protein kinase type 1D (Homo sapiens) (UniProt Q8IU85). To be noted: at 0.1 µM.
Test [9] shares this target. To be noted: at 1 µM.
Test [10] has as its target Calcium/calmodulin-dependent protein kinase type II subunit alpha (Homo sapiens) (UniProt Q9UQM7). To be noted: at 0.1 µM.
Test [11] has the same target. The note with it: at 1 µM.
The target of test [12] is Calcium/calmodulin-dependent protein kinase type II subunit delta (Homo sapiens) (UniProt Q13557). To be noted: at 0.1 µM.
Test [13] has the same target. The note with it: at 1 µM.
The target in test [14] is T4, Calcium/calmodulin-dependent protein kinase type IV (Homo sapiens) (UniProt Q16566).
T4 sequence (whole entry): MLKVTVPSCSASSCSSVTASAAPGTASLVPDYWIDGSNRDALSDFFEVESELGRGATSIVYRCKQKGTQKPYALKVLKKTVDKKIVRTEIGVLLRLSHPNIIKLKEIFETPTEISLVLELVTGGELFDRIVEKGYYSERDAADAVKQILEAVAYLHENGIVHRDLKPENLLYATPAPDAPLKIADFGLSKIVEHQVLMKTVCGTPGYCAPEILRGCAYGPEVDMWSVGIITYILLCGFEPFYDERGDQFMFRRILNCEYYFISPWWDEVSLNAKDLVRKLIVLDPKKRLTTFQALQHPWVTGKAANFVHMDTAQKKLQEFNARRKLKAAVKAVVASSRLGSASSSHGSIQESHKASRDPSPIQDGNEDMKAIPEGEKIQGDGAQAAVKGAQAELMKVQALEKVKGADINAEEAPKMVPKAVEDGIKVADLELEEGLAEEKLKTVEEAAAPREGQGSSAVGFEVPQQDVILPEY
The note with it: at 0.1 µM.

Test [15] has as its target T4, Calcium/calmodulin-dependent protein kinase type IV (Homo sapiens). To be noted: at 1 µM.
Test [16] deals with T5, Serine/threonine-protein kinase Chk1 (Homo sapiens) (UniProt O14757).
T5 sequence (whole entry): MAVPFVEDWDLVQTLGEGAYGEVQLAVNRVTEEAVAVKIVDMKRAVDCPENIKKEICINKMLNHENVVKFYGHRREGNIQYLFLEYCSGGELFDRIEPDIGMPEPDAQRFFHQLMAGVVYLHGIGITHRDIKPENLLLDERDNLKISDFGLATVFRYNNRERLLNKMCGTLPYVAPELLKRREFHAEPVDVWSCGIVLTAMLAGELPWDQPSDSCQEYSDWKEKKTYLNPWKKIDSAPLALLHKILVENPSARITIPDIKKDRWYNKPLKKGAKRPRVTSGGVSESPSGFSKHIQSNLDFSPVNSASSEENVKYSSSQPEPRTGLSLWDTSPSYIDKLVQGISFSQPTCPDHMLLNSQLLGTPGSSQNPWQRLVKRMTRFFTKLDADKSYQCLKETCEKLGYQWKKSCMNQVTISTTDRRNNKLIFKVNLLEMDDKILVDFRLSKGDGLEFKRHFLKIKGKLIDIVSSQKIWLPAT
To be noted: at 0.1 µM.

Test [17] concerns the target T5, Serine/threonine-protein kinase Chk1 (Homo sapiens). The note with it: at 1 µM.
Test [18] concerns the target Serine/threonine-protein kinase Chk2 (Homo sapiens) (UniProt O96017). To be noted: at 0.1 µM.
Test [19] shares this target. The note with it: at 1 µM.
Test [20] addresses Death-associated protein kinase 1 (Homo sapiens) (UniProt P53355). The note with it: at 0.1 µM.

Usually inhibition stands for the drop in the measured response relative to a control, in per cent.

5'-AMP-activated protein kinase catalytic subunit alpha-2 (Homo sapiens), sequence (P54646 whole entry, looked up): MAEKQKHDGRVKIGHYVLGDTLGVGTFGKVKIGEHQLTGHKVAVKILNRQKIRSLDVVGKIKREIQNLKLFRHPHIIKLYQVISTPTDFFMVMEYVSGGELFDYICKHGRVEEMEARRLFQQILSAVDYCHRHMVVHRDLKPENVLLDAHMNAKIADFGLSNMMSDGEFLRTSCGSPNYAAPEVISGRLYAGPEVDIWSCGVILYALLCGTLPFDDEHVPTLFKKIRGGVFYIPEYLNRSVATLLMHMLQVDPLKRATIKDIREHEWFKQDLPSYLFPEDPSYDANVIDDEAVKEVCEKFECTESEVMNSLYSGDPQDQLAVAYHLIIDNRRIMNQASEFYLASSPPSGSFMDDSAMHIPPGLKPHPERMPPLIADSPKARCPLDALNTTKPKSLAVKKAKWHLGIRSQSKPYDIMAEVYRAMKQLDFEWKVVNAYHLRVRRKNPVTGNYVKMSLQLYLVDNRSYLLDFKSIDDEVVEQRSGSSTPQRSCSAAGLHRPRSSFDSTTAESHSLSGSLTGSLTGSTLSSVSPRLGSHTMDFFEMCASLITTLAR
Serine/threonine-protein kinase Chk2 (Homo sapiens), sequence (O96017 whole entry): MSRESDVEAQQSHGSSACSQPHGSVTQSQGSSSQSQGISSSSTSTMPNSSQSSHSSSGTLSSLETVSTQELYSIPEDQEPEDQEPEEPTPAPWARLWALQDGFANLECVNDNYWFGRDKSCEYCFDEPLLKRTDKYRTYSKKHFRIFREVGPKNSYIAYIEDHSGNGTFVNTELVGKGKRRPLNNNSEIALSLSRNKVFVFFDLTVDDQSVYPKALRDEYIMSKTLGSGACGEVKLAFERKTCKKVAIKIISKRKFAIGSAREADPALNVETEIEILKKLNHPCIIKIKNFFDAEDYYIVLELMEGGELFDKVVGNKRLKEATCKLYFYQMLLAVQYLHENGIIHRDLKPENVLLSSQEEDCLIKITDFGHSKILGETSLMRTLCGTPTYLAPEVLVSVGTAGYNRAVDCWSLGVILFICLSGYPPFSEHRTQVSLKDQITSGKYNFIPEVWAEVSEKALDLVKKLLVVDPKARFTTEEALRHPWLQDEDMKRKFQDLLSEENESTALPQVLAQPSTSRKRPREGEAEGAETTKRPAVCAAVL
Calcium/calmodulin-dependent protein kinase type 1D (Homo sapiens), sequence (Q8IU85 whole entry, looked up): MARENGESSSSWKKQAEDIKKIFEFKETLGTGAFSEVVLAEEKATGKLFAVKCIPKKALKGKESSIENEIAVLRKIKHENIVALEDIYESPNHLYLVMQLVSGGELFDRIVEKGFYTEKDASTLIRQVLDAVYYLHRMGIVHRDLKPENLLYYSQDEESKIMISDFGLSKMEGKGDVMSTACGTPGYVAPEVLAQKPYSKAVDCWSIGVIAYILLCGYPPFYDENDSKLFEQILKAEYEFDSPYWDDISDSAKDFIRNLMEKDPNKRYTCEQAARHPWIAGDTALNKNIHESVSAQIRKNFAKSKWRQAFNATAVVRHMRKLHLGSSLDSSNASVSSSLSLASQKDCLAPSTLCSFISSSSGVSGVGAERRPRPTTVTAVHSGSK
Death-associated protein kinase 1 (Homo sapiens), sequence (P53355 whole entry, looked up): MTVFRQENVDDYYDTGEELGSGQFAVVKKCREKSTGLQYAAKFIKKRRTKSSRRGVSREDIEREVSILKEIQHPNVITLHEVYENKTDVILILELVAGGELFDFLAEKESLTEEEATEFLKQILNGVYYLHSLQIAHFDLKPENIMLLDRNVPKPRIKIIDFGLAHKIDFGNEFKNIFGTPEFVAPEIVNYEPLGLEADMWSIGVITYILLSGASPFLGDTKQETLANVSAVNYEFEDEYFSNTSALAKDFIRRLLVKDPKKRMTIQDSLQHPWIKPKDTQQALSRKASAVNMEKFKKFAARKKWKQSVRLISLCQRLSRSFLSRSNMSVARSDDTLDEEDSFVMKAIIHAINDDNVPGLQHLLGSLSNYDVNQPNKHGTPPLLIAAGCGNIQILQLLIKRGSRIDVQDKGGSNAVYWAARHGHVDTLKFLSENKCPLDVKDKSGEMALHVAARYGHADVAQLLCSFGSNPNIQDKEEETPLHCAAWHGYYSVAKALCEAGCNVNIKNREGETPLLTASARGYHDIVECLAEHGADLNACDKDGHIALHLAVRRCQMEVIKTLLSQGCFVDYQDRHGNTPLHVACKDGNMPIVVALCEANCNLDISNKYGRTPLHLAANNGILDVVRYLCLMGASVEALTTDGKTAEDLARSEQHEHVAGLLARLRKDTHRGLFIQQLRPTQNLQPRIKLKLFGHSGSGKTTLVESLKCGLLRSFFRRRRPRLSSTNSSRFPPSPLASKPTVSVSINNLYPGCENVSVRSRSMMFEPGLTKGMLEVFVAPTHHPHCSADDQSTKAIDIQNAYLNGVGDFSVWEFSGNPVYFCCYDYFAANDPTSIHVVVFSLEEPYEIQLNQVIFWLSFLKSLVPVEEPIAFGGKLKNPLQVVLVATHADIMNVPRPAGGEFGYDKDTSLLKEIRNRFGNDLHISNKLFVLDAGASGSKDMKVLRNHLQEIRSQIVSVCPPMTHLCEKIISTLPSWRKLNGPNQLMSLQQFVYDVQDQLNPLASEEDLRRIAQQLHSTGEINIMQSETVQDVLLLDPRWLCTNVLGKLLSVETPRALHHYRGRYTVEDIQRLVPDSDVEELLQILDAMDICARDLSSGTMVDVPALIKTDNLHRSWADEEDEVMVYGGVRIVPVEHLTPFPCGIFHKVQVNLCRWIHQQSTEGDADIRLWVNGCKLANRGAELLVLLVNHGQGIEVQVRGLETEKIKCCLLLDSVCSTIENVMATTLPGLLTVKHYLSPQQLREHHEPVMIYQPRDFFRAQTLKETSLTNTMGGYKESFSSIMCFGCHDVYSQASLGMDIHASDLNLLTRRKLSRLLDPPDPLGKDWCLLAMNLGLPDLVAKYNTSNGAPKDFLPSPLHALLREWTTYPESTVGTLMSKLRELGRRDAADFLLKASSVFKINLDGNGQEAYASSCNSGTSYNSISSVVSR
Calcium/calmodulin-dependent protein kinase type II subunit alpha (Homo sapiens), sequence (Q9UQM7 whole entry): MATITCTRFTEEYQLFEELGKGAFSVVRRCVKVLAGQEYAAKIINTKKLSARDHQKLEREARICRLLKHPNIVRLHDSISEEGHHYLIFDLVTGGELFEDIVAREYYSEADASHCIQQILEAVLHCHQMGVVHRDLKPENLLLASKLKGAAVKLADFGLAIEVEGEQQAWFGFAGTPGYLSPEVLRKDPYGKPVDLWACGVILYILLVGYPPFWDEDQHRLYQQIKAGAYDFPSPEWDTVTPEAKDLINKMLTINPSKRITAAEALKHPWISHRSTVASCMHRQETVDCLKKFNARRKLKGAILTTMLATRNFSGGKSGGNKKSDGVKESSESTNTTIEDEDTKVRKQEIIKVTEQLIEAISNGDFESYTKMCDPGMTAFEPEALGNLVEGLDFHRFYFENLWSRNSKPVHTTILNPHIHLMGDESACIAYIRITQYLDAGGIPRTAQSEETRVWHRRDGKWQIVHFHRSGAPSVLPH
Calcium/calmodulin-dependent protein kinase type II subunit delta (Homo sapiens), sequence (Q13557 whole entry): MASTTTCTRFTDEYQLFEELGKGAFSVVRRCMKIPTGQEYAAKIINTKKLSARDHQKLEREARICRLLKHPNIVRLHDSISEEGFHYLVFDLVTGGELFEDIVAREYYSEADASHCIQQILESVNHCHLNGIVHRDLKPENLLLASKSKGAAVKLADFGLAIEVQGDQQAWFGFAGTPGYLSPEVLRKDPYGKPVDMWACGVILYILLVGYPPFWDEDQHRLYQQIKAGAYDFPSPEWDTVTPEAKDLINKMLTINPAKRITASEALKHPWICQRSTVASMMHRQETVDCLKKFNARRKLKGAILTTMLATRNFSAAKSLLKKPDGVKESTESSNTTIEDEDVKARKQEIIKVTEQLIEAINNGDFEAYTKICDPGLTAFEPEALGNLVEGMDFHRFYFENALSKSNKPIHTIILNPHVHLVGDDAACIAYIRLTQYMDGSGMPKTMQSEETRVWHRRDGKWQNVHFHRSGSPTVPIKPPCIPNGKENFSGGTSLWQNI

For `O=C(Nc1n[nH]c2nc(-c3ccco3)ccc12)C1CC1`, the inhibition in test [1] is 3.94%; in test [2] it was 0.19%; in test [3], 2.78%; in test [4], 0.98%; in test [5] it was 3.49%; in test [6], 0.55%. For the same compound, the inhibition in test [7] was found to be 4.63%; in test [8], 0.8%; in [9], 2.1%; in test [10] it was 1.71%; in test [11], 1.36%; in test [12] it was 2.25%. The inhibition in [13] is 2.34%; in test [14], 2.75%; in [15] it was 3.02%; in test [16], 1.37%; in test [17] it was 8.39%; in test [18] it was 4.66%. The inhibition in [19] is 6.05%; in test [20], 7.38%.
For the compound `C/C(Nc1ccc(S(N)(=O)=O)cc1)=C1/C(=O)Nc2ccccc21`, the inhibition in test [1] was found to be 4.96%; in [2] it was 6.3%; in test [3], 34%; in [4], 1.67%; in test [5] it was 18.9%; in [6], 4.55%. Also, the inhibition in test [7] was 31.1%; in test [8], -0.31%; in [9], -0.55%; in [10], -4.87%; in [11] it was -2.07%; in test [12] it was -2.27%. Moreover, the inhibition in test [13] is 3.2%; in test [14] it was -2.35%; in [15], -0.89%; in test [16] it was 4.5%; in [17], 10.1%; in [18] it was -0.44%. For the same compound, the inhibition is 14.5% in test [19] and 1.47% in test [20].
As to `N#Cc1ccc(Oc2nccc(-c3c(-c4ccc(F)cc4)ncn3C3CCNCC3)n2)cc1`, the inhibition in test [1] is 3.23%; in test [2] it was -1.37%; in test [3], 0.67%; in test [4], -2.05%; in test [5] it was 0.23%; in test [6], 0.71%. Besides, the inhibition came out at 2.75% in test [7]; 0.44% in test [8]; 0.96% in test [9]; 2.95% in test [10]; 0.01% in [11]; 3.46% in test [12]. Further, the inhibition in [13] is 5.08%; in test [14] it was -1.84%; in test [15], 6.38%; in [16], 1.81%; in [17], -0.27%; in [18], 4.28%. The inhibition in test [19] was found to be 4.2%; in test [20], 2.55%.
